Measured values: PubChem BioAssay AID1159580 (chemical genetic matrix, 2015)
Several values for one entry are separate records, joined by “and”; a condition that tells them apart may be missing. Equal entries are not always repeated. Hit rate of the full screen: of about 5,500 compounds, about 2,000 (36%) were called active. About 18% were inconclusive and are not listed. Rule as the data show it: active = normalized growth mostly below about 0.91 (no sharp cut-off); inconclusive = no clear call, values can overlap the other calls; inactive = mostly above about 0.92. Some of the results follow.

Test: chemical genetic growth profiling, strain panel (AID 1159580);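 also: tested at 20 µM; growth read once vehicle control cultures reached saturation at 30 °C; 1 = growth at the plate median or of vehicle wells; lower values mean less growth of the strain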
Settings: S. cerevisiae deletion strains, growth OD

Measured: normalized growth

CC(=O)OCC1=C(C(=O)O)N2C(=O)[C@@H](NC(=O)CSc3ccncc3)[C@H]2SC1
inactive: locus YAL013W, strain DEP1, stronger effect = lower value 0.988 | locus YAL021C, strain ccr4, stronger effect = lower value 1.02 | locus YAL026C, strain drs2, stronger effect = lower value 1.02 | locus YAL030W, strain snc1, stronger effect = lower value 1 | locus YBL061C, strain skt5, stronger effect = lower value 1.04 | locus YBR009C, strain hhf1, stronger effect = lower value 1.01 | locus YBR021W, strain FUR4, stronger effect = lower value 1.02 | locus YBR023C, strain chs3, stronger effect = lower value 1.04 | locus YBR171W, strain sec66, stronger effect = lower value 1.02 | locus YBR229C, strain ROT2, stronger effect = lower value 0.95 | locus YBR231C, strain swc5, stronger effect = lower value 1.04 | locus YBR279W, strain paf1, stronger effect = lower value 1.03 | locus YCL011C, strain gbp2, stronger effect = lower value 1.01 | locus YCL016C, strain dcc1, stronger effect = lower value 1.02 | locus YCL029C, strain bik1, stronger effect = lower value 1 | locus YCL061C, strain MRC1, stronger effect = lower value 1.01 | locus YCL069W, strain vba3, stronger effect = lower value 1.02 | locus YCR088W, strain abp1, stronger effect = lower value 1.02 | locus YDL005C, strain med2, stronger effect = lower value 1.02 | locus YDL035C, strain GPR1, stronger effect = lower value 0.959 | locus YDL040C, strain nat1, stronger effect = lower value 1.02 | locus YDL074C, strain BRE1, stronger effect = lower value 1 | locus YDL101C, strain DUN1, stronger effect = lower value 0.988 | locus YDL185W, strain tfp1, stronger effect = lower value 0.966 | locus YDL192W, strain arf1, stronger effect = lower value 0.984 | locus YDR001C, strain nth1, stronger effect = lower value 1.02 | locus YDR069C, strain doa4, stronger effect = lower value 1.04 | locus YDR101C, strain arx1, stronger effect = lower value 0.976 | locus YDR137W, strain rgp1, stronger effect = lower value 1 | locus YDR159W, strain sac3, stronger effect = lower value 1.03 | locus YDR162C, strain NBP2, stronger effect = lower value 0.946 | locus YDR195W, strain ref2 1.03 | locus YDR297W, strain sur2, stronger effect = lower value 1.02 | locus YDR318W, strain mcm21, stronger effect = lower value 0.99 | locus YDR334W, strain swr1, stronger effect = lower value 1.01 | locus YDR335W, strain msn5, stronger effect = lower value 1.03 | locus YDR388W, stronger effect = lower value 0.988 | locus YDR392W, strain spt3, stronger effect = lower value 0.957 | locus YDR502C, strain sam2, stronger effect = lower value 0.998 | locus YEL003W, strain gim4, stronger effect = lower value 1.03 | locus YEL037C, strain rad23, stronger effect = lower value 1 | locus YEL061C, strain CIN8 (second series), stronger effect = lower value 1.05 | locus YEL061C, strain CIN8, stronger effect = lower value 0.99 | locus YER015W, strain faa2, stronger effect = lower value 1.01 | locus YER016W, strain bim1, stronger effect = lower value 1.03 | locus YER110C, stronger effect = lower value 0.991 | locus YER111C, strain swi4, stronger effect = lower value 0.997 | locus YER155C, strain BEM2 (second series), stronger effect = lower value 0.992 | locus YER155C, strain BEM2, stronger effect = lower value 0.994 | locus YER167W, strain BCK2, stronger effect = lower value 0.995 | locus YFR010W, strain ubp6, stronger effect = lower value 1.02 | locus YGL078C, strain dbp3, stronger effect = lower value 0.995 | locus YGL086W, strain mad1, stronger effect = lower value 0.981 | locus YGL167C, strain pmr1, stronger effect = lower value 1.03 | locus YGL173C, strain kem1, stronger effect = lower value 1.03 | locus YGL227W, strain vid30, stronger effect = lower value 1.01 | locus YGL240W, strain doc1, stronger effect = lower value 1.03 | locus YGL248W, strain PDE1, stronger effect = lower value 1.01 | locus YGL253W, strain hxk2, stronger effect = lower value 1.02 | locus YGR078C, strain PAC10, stronger effect = lower value 0.989 | locus YGR135W, strain pre9, stronger effect = lower value 1.04 | locus YGR252W, strain gcn5, stronger effect = lower value 1.02 | locus YHR013C, strain ard1, stronger effect = lower value 1.03 | locus YHR027C, strain rpn1, stronger effect = lower value 1.02 | locus YHR030C, strain SLT2, stronger effect = lower value 0.983 and 0.995 | locus YHR079C, strain IRE1 (second series), stronger effect = lower value 0.997 | locus YHR079C, strain IRE1, stronger effect = lower value 1.01 | locus YHR094C, strain hxt1, stronger effect = lower value 0.991 | locus YHR129C, strain ARP1, stronger effect = lower value 0.984 | locus YHR142W, strain chs7, stronger effect = lower value 1.03 | locus YHR200W, strain rpn10, stronger effect = lower value 0.984 | locus YIL066C, strain RNR3, stronger effect = lower value 0.969 | locus YIL073C, strain SPO22, stronger effect = lower value 1.03 | locus YIL125W, strain kgd1, stronger effect = lower value 0.984 | locus YIR030C, strain dcg1, stronger effect = lower value 0.993 | locus YJL092W, strain hpr5, stronger effect = lower value 1.02 | locus YJL095W, strain BCK1 (second series), stronger effect = lower value 1.02 | locus YJL095W, strain BCK1, stronger effect = lower value 1.05 and 0.991 | locus YJL115W, strain asf1, stronger effect = lower value 1.03 | locus YJL129C, strain trk1, stronger effect = lower value 1.01 | locus YJL134W, strain LCB3, stronger effect = lower value 0.991 | locus YJL154C, strain vps35, stronger effect = lower value 1.02 | locus YJL164C, strain tpk1, stronger effect = lower value 1.01 | locus YJL166W, strain qcr8, stronger effect = lower value 1.03 | locus YJL168C, strain set2, stronger effect = lower value 0.99 | locus YJL187C, strain SWE1 (second series), stronger effect = lower value 1 | locus YJL187C, strain SWE1, stronger effect = lower value 1.02
